# The campaign covered roughly 5,500 compounds. About 2,000 (36%) were called active. About 18% were inconclusive and are not listed. The list shows a part of the results. Unmarked numbers belong to inactive results. No stated cut-off is given here; in the data, active means normalized growth mostly below about 0.91 (no sharp cut-off); inconclusive means no clear call, values can overlap the other calls; inactive means mostly above about 0.92.
# Test: chemical genetic growth profiling, strain panel (AID 1159580);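 further: tested at 20 µM; growth read once vehicle control cultures reached saturation at 30 °C; 1 = growth at the plate median or of vehicle wells; lower values mean less growth of the strain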
# Conditions: S. cerevisiae deletion strains, growth OD
structure (smiles),measurement,setting,value
O=C(c1ccccc1)c1cc2c(cc1Br)OCCO2,normalized growth,"locus YAL013W, strain DEP1, hits give low values",0.908 (active)
same,normalized growth,"locus YBR229C, strain ROT2, hits give low values",0.953
same,normalized growth,"locus YDL101C, strain DUN1, hits give low values",0.897 (active)
same,normalized growth,"locus YDL134C, strain PPH21, hits give low values",0.942
same,normalized growth,"locus YDR150W, strain NUM1, hits give low values",0.927
same,normalized growth,"locus YEL061C, strain CIN8, hits give low values",0.904 (active)
same,normalized growth,"locus YGR078C, strain PAC10, hits give low values",0.922 (active)
same,normalized growth,"locus YHR030C, strain SLT2, hits give low values",0.304 (active)
same,normalized growth,"locus YHR087W, strain rtc3, hits give low values",0.989
same,normalized growth,"locus YJR043C, strain POL32, hits give low values",0.906 (active)
same,normalized growth,"locus YJR075W, strain HOC1, hits give low values",0.93
same,normalized growth,"locus YKL190W, strain CNB1, hits give low values",0.845 (active)
same,normalized growth,"locus YLR039C, strain RIC1, hits give low values",0.486 (active)
same,normalized growth,"locus YLR058C, strain SHM2 (second series), hits give low values",0.956
same,normalized growth,"locus YLR085C, strain ARP6, hits give low values",0.419 (active)
same,normalized growth,"locus YLR262C, strain YPT6, hits give low values",0.524 (active)
same,normalized growth,"locus YML094W, strain GIM5, hits give low values",0.852 (active)
same,normalized growth,"locus YMR219W, strain ESC1, hits give low values",0.952
same,normalized growth,"locus YMR263W, strain SAP30, hits give low values",0.921
same,normalized growth,"locus YNL153C, strain GIM3, hits give low values",0.91 (active)
same,normalized growth,"locus YNL298W, strain CLA4 (second series), hits give low values",0.7 (active)
same,normalized growth,"locus YNL322C, strain KRE1, hits give low values",0.955
same,normalized growth,"locus YNR030W, strain Alg12, hits give low values",0.811 (active)
same,normalized growth,"locus YPL055C, strain LGE1, hits give low values",0.845
same,normalized growth,"locus YPL241C, strain CIN2, hits give low values",0.823 (active)
same,normalized growth,"locus YPR135W, strain CTF4, hits give low values",0.445 (active)

# — PubChem BioAssay AID1159580 (chemical genetic matrix, 2015)
